This note sets out measurements from the supplement of paper PMC12632987.

B1: usp_38_diff_out_5_164_588 (protein)
chain: GLEEYLEEIDKITEETIEKLKKLLEEAKKNPEKLEEYEKEIEKLTEEALDKINEVVTEALEKHPEKAEEILAHYDEQVTRLLTAYQEAKKELEKLKKEKE
B2: usp_38_diff_out_5_164_594 (protein)
chain: GVDAALAEIDKITEEAIKKMEELLEKAKKNPEQLDEYKKKLTEITNEALDKINATTTAALEAHPEQADTILAHYDKQVTKMLTKYQEALDEIEKLKKEKE
B3: usp_38_diff_out_5_164_605 (protein)
chain: GVEEALERLERIREELKKELDELLEEAKKNPEKLEEYKKKVTEKVNEAIDEMNEVTTAALEAHPERADEILAHYDEVVTEMLEHYNKVMEELEKLKKEYE
B4: usp_38_diff_out_5_164_589 (protein)
chain: GVEKYLEEIDKLTEEAIAKIKELLAEAKKNPEKLDEVEKEIKELTDKTLDEINKITTEALEKFPEKAEEILSHYDEQVTKLLTAYQAALDELAKLKKEKA
B5: usp_38_diff_out_5_164_593 (protein)
chain: GVEEYLEELEKITEEAIKKLKELLEEAKKDPSKLEEYKKKATELVNEAIDKMNEITTEALEKHPEKADEILEHYDRQVTRLLTEYQKVMDEIEKIKKELE
B6: usp_38_diff_out_5_164_584 (protein)
chain: EVEEAFKEMDALTEETIKKLNELLKEAKENPEKAEEYLKEATSLVNSALDKLNEITTETLEKHPEKAEEILKHYDERVTKLLTEYQKVKEEIQKIIEEAK
B7: usp_38_diff_out_5_164_599 (protein)
chain: SLEEYLRRMEEIREKLIKELKELLEEAKKNPEKLEEIKKEVEKKTEEALNEMNEITTAALEAYPERAEEILRHYSEQVEKMLTEYQEVMEELEKLEKEKK
B8: usp_38_diff_out_5_164_585 (protein)
chain: GVEEAKKKMTELTEETIKKLEELLKKAKENPEKAEEYLKEANKLVQEALDELNRITTETLEAHPEQAEEILAHYSEQVTKLLTKYQEVMKEIKEIIKKAK
B9: usp_38_diff_out_5_164_586 (protein)
chain: TVEAAKKQMDEITEKLIKELKKLKEEAEKDPSKLDEIEKEANEKTNKAIDEMTAITTETLEANPEKADEILAHYSEQIDKMLKEYQELMDYIKKLKEEKE
B10: usp_38_diff_out_5_164_604 (protein)
chain: AVEEALAKMKAITEELKKKFDELLAEAKKNPEKLDEYKKEVTEALNKAIDEMNEVTTAALEAAPEQADTILAAYDENVTEMLTHYQAVMDELKALEKEAA
B11: usp_38_diff_out_5_164_602 (protein)
chain: SLEEYLKEMDELTKELIEELKKLVEEAKKNPEKLEEYKKKINEKTNEAIDKMNEITTKALEEFPEKAEEILKHYSEQIDKMLEAKNAAMKELDALKKAQA
B12: usp_38_diff_out_5_164_603 (protein)
chain: AVEAALAEMDAIAAELKKELEKLLEEAKKNPEKLEEYKKKLTEATNAALDRLNATTTAALEAAPERADEILAHYDRVVTEMLTKYQEAKEELEKLKKEAA
B13: usp_38_diff_out_5_164_587 (protein)
chain: MVEEYLKEMEKITEEAIKKLEELLAEAKKNPEKLDEYKKEIEKLVEKALNEINELVTKALEENPEKAEEILKKYDELVTKLLTAYQKAMKELEALKKEKA
B14: usp_38_diff_out_5_164_592 (protein)
chain: GVEKYLEELQKITDEAIKELKELLEEAKENPEKLEEYKKKATEKTNEAIDKMNEITTKALEEHPEQADTILAHYDEQVTKLLTEYNEVLKEIEELKKKKE
B15: usp_38_diff_out_5_164_600 (protein)
chain: SVEESLAEIDKITAELKEELKALLAEAKENPEKLKEYKKKMTEKMNEAIDKMNEITTKTLEAYPEQADTILAHYDRRMTEMLTAYNEAMKELEALEKELA
B16: usp_38_diff_out_5_164_596 (protein)
chain: SVEEALKELTELTDKTIAEIDKLVAEAKKNPEKLDEYEKQLTETTNEAIDKMNEITTKALEANPEKADEILSHYDEQMTRLLTRYAEAKAEIEALKKALE

For this test, the target named is T1, USP38, Q8NB14.
T1 chain: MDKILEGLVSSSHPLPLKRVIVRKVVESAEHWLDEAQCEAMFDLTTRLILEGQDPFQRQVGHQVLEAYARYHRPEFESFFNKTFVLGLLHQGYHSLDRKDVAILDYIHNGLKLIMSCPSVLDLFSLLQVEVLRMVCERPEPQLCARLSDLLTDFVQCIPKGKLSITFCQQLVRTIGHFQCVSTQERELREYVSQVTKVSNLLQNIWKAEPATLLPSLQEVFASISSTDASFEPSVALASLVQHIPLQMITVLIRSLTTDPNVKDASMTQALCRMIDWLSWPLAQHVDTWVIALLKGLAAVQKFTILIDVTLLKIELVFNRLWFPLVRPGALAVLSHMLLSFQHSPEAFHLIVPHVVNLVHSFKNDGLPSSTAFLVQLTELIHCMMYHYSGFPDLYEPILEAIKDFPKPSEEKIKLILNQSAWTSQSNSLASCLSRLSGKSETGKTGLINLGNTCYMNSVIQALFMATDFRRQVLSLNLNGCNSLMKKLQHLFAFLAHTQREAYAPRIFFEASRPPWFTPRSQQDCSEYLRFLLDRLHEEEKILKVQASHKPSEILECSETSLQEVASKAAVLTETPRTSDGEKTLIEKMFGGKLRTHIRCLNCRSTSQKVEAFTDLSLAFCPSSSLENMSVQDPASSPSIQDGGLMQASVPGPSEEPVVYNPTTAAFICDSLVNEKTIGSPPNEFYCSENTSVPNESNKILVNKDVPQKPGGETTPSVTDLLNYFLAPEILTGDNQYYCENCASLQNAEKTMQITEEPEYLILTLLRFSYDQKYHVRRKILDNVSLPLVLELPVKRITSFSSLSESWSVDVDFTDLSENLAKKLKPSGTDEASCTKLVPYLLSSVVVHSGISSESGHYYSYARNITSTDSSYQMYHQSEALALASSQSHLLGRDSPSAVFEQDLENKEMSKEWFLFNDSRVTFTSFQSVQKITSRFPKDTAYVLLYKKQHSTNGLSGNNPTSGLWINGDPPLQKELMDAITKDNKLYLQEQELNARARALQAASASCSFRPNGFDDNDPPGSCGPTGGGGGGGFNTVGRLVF
The test is described as follows: median log2 fold change of GCK-ALFA target abundance (FLAG IP / Myc IP barcode read proportion) (log2 ratio); each designed protein is fused to an ALFA-tag nanobody in HEK293 cells to bring the named protein to FLAG-tagged glucokinase (GCK); Myc marks an untargeted standard; higher = target protein stabilised (more abundant). Conditions: target protein: 3xFLAG-MCP-GCK-ALFA reporter; HEK293 landing pad (RPLP). The procedure, abridged: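 Sequencing of reverse-transcribed, amplified circular RNA barcodes from anti-FLAG and anti-Myc immunoprecipitates provided the readout for an ALFA-nanobody-fused binder library recombined into HEK293 landing-pad cells. Those cells were induced with 2 μg mL^−1 doxycycline, transfected with a plasmid expressing a FLAG-tagged target and a Myc-tagged standard, and lysed after 48 h. Target abundance is the per-binder median log2 ratio of FLAG to Myc barcode read proportions. Only barcodes at a proportion of ≥10^−7 in both replicates and binders with ≥3 barcodes per replicate were kept, with a 10^−6 pseudocount added before the two replicates were pooled.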
In the case of B1, the “median log2 fold change” value is 0.25. The result for B2 reads -0.474; that for B3, -0.0369. On to B4, for which the “median log2 fold change” value was -0.351. The result for B5 reads -0.211. The same measure for B6: -0.0565; for B7: -0.404; for B8: 0.00563. The result for B9 reads -0.179; that for B10, -0.333. B11: the “median log2 fold change” value was 0.277. The same measure for B12: -0.21. For the molecule B13, the “median log2 fold change” value was -0.281. On to B14, for which the “median log2 fold change” value is 0.0989. Regarding B15, the “median log2 fold change” value is -0.0274.

Take B16: the “median log2 fold change” value was -0.12.
